Each structure is given as a SMILES string. Several values for one entry are separate records, joined by “and”; a condition that tells them apart may be missing. Equal entries are not always repeated. Results filed as inconclusive are left out. A call without a number means that no potency is given here. Activity calls are given as the source filed them. Unless noted, calls follow the shape of the full dose curve.

The source of these data is PubChem BioAssay (NCATS).

Sequence of Estrogen receptor (Homo sapiens) (P03372 whole entry, looked up): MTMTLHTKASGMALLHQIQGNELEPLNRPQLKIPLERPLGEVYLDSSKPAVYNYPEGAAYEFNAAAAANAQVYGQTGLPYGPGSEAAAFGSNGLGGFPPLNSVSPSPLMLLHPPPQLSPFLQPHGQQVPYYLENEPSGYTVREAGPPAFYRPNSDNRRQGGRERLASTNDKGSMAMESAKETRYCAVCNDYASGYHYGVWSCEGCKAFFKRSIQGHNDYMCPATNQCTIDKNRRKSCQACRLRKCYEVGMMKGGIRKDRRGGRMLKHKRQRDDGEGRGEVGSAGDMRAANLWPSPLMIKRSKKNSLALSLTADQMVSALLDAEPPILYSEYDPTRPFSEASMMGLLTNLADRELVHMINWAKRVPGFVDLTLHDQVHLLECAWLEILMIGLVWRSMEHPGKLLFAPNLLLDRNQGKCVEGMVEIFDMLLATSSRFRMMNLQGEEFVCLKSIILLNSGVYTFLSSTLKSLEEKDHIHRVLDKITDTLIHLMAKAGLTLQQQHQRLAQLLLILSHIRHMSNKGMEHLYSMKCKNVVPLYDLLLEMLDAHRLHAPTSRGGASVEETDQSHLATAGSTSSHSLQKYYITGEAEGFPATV
Sequence of Glucocorticoid receptor (Homo sapiens) (P04150 whole entry, looked up): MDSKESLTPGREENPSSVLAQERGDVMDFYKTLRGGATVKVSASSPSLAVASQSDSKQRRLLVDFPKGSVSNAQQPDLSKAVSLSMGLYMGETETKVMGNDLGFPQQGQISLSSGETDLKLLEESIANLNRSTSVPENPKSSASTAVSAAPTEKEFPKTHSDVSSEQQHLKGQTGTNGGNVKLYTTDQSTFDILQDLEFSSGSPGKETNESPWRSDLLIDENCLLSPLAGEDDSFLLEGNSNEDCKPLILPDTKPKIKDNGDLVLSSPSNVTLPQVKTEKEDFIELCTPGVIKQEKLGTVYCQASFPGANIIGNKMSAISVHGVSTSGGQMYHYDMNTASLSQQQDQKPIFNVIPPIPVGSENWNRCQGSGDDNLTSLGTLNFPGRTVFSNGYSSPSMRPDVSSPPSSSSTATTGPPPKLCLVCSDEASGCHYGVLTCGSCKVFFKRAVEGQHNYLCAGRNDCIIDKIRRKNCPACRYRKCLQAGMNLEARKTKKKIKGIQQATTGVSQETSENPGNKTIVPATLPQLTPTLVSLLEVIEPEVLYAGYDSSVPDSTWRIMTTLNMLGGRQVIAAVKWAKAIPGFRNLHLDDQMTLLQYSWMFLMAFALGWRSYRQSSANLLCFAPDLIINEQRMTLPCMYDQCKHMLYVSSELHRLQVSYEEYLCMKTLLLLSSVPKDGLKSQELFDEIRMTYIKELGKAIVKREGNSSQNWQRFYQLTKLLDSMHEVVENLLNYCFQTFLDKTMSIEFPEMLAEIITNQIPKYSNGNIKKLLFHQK

The first experiment has as its target Estrogen receptor (Homo sapiens) (UniProt P03372). Description: qHTS assay for small molecule antagonists of estrogen receptor alpha signaling (AID 588513; active = well fitted curve in the direction sought with a large enough effect in the signal ratio, with a control signal flat, not every such curve was filed as active; the % refers to the signal ratio; also: potency is read from the fitted curve at half-maximal effect). The conditions noted are these: ER-alpha-UAS-bla HEK293, beta-lactamase ratio, antagonist mode; series mostly up to 76.9 µM. The gist of the method:
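ER-alpha-UAS-bla GripTite HEK 293 cells in 2% charcoal/dextran-treated FBS medium; compounds titrated (1:2, duplicate), then stimulated with 0.5 nM 17-beta-estradiol for 18 h at 37C. CCF4 beta-lactamase fluorescence; Hill-fit IC50 and efficacy.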
Take `O=c1[nH]cnc2[nH]ncc12`: the Potency result is “inactive”.
Still for that read-out and setting: for `CC(=O)Oc1ccccc1C(=O)O` the value was “inactive”; for `CC(C)(Sc1ccc(CCN(CCCCC2CCCCC2)C(=O)NC2CCCCC2)cc1)C(=O)O`, 15.8 µM [inhibitor] (active); for `Cn1cnc([N+](=O)[O-])c1Sc1ncnc2nc[nH]c12`, “inactive”.
The same measure, in the same setting: the same measure for `Cc1ccccc1C(OCCN(C)C)c1ccccc1` (stereo not given): “inactive”; for `NS(=O)(=O)c1cc2c(cc1Cl)NC=NS2(=O)=O`: “inactive”; for `CCCC(CCC)C(=O)O`: “inactive”.
For the compound `NC(=O)c1cnccn1`, the Potency entry is “inactive”.

The target is the same in the next experiment. In words: qHTS assay for small molecule agonists of estrogen receptor alpha signaling (AID 588514). Also: nearly all actives have a fitted effect of over 70% in size. The conditions noted are these: ER-alpha-UAS-bla HEK293, beta-lactamase ratio, 18 h, percent of full estradiol response, vehicle zero; series mostly up to 76.8 µM. In outline:
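EC50 and efficacy came from Hill fits of beta-lactamase reporter signal (CCF4 dye, 2 h at room temperature) scaled between DMSO and 20 nM 17-beta-estradiol. Agonist mode: HEK293 ER-alpha-UAS-bla cells in charcoal/dextran-stripped serum medium, 18 h compound exposure at 37 C.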
Consider `O=c1[nH]cnc2[nH]ncc12`, for which the outcome was inactive.
On the same count and under the same terms, the same measure for `CC(=O)Oc1ccccc1C(=O)O`: “inactive”; for `Cn1cnc([N+](=O)[O-])c1Sc1ncnc2nc[nH]c12`: “inactive”; for `O=NN(CCCl)C(=O)NCCCl`: “inactive”.
Still for that read-out and setting: the same measure for `NS(=O)(=O)c1cc2c(cc1Cl)NC=NS2(=O)=O`: “inactive”; for `CCCC(CCC)C(=O)O`: “inactive”; for `NC(N)=NC(=O)c1nc(Cl)c(N)nc1N`: “inactive”.
Regarding `NC(=O)c1cnccn1`, the result was inactive.

The target of a further experiment is Androgen receptor (Homo sapiens) (UniProt P10275). In words: qHTS assay for small molecule agonists of androgen receptor signaling (AID 588515; active = well fitted curve in the direction sought with a large enough effect in the signal ratio, with a control signal flat; the % refers to the signal ratio; also: potency is read from the fitted curve at half-maximal effect). The conditions noted are these: AR-UAS-bla HEK293, beta-lactamase ratio, agonist 16 h; activation: stronger effect = higher value. In outline: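 Stimulation of an AR-responsive β-lactamase reporter in GripTite HEK293 cells was measured after 16 h compound exposure at 37 °C, via CCF4 fluorescence after 2 h RT. EC50 from Hill fits, normalized to R1881 at 30 nM.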
Sequence of Androgen receptor (Homo sapiens) (P10275 whole entry, looked up): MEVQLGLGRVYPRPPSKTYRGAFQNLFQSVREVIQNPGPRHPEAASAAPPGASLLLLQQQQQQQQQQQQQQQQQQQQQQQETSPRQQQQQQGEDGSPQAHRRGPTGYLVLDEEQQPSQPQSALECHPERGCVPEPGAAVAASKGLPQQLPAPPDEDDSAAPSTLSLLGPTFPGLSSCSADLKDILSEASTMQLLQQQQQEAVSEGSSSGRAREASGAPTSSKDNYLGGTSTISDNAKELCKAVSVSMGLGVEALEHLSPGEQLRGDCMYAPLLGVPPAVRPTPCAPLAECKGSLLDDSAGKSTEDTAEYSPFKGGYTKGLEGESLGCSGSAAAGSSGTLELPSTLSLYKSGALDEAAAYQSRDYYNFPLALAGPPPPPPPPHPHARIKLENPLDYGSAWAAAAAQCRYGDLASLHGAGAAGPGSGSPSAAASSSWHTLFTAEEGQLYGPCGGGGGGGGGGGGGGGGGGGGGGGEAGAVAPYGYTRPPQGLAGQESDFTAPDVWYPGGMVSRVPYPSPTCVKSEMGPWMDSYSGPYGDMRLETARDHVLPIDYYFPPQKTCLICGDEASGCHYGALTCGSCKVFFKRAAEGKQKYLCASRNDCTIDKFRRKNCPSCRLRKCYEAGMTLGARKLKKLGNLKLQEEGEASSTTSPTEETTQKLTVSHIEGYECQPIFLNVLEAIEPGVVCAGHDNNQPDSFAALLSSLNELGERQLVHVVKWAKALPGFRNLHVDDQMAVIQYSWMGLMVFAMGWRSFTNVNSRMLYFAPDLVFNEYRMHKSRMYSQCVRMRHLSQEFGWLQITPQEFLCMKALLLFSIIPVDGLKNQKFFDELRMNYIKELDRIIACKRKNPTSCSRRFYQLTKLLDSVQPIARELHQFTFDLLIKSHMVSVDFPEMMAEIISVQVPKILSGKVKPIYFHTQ
In general terms: Quantitative high-throughput screening tests each substance at several concentrations.
Take `CC(=O)Oc1ccccc1C(=O)O`: the activation was -3.22% (inactive) and 7.95% (inactive).
Still for that read-out and setting: the same measure for `CC(C)(Sc1ccc(CCN(CCCCC2CCCCC2)C(=O)NC2CCCCC2)cc1)C(=O)O`: -10.8% (inactive); for `O=NN(CCCl)C(=O)NCCCl`: 15.8% (inactive).
Take `C[C@]12CCC(=O)C=C1CC[C@@H]1[C@@H]2[C@@H](O)C[C@@]2(C)[C@H]1CC[C@]2(O)C(=O)CO`: the Potency was 0.0141 µM (active).

The target is the same in another experiment. Description: qHTS assay for small molecule antagonists of androgen receptor signaling (AID 588516; active = well fitted curve in the direction sought with a large enough effect in the signal ratio, with a control signal flat, not every such curve was filed as active; the % refers to the signal ratio). The conditions noted are these: AR-UAS-bla HEK293, beta-lactamase ratio, antagonist mode, 16 h; series mostly up to 76.8 µM. The gist of the method:
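AR-UAS-bla GripTite HEK 293 cells (2000/well) treated with compound titrations plus 10 nM R1881 for 16 h at 37C. Beta-lactamase read by CCF4 FRET (460/530 nm); IC50 from Hill fits, normalized to R1881 and DMSO control wells.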
For `CC(=O)Oc1ccccc1C(=O)O`, the result was inactive.
Still for that read-out and setting: the same measure for `CC(C)(Sc1ccc(CCN(CCCCC2CCCCC2)C(=O)NC2CCCCC2)cc1)C(=O)O`: “inactive”.
Still for that read-out and setting: for `O=NN(CCCl)C(=O)NCCCl` the value was “inactive”.

The next experiment deals with Glucocorticoid receptor (Homo sapiens) (UniProt P04150). In words: qHTS assay for small molecule antagonists of glucocorticoid receptor signaling (AID 588533; active = well fitted inhibition curve with a large enough effect in the signal ratio, with a control signal flat, not every such curve was filed as active; the % refers to the signal ratio;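 also: cells stimulated with 2 nM dexamethasone as agonist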; also: potency is read from the fitted curve at half-maximal effect). The conditions noted are these: HeLa MMTV-bla, GRE beta-lactamase ratio, antagonist mode, 18 h; series mostly up to 76.8 µM. The gist of the method:
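Antagonist-mode qHTS: compound titrations added to GRE-bla HeLa cells, then dexamethasone 2 nM final; 18 h, 37 C. CCF4 FRET fluorescence normalized to dexamethasone and DMSO; IC50 from Hill fit.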
`O=c1[nH]cnc2[nH]ncc12`: the Potency result was “inactive”.
On the same count and under the same terms, for `NC[C@H](O)c1ccc(O)c(O)c1` the value was “inactive”.
Still for that read-out and setting: the same measure for `CC(=O)Oc1ccccc1C(=O)O`: “inactive”.
Still for that read-out and setting: for `CC(C)(Sc1ccc(CCN(CCCCC2CCCCC2)C(=O)NC2CCCCC2)cc1)C(=O)O` the value was 20 µM (active).
As for `Cn1cnc([N+](=O)[O-])c1Sc1ncnc2nc[nH]c12`, the Potency entry was “inactive”.
Still for that read-out and setting: the same measure for `Cc1ccccc1C(OCCN(C)C)c1ccccc1` (stereo not given): “inactive”; for `O=NN(CCCl)C(=O)NCCCl`: “inactive”.
The same measure, in the same setting: the same measure for `C[C@]12CCC(=O)C=C1CC[C@@H]1[C@@H]2[C@@H](O)C[C@@]2(C)[C@H]1CC[C@]2(O)C(=O)CO`: “inactive”; for `CCCC(CCC)C(=O)O`: “inactive”; for `NC(=O)c1cnccn1`: “inactive”.
Still for that read-out and setting: for `O=C1CCC(N2C(=O)c3ccccc3C2=O)C(=O)N1` (stereo not given) the value was “inactive”.

Tested on in a further experiment: not listed separately
Description: qHTS assay for small molecule antagonists of peroxisome proliferator-activated receptor delta signaling (AID 588535; active = well fitted inhibition curve with a large enough effect in the signal ratio, with a control signal flat, not every such curve was filed as active; the % refers to the signal ratio;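 as to max response: cells co-treated with a PPAR-delta agonist as stimulator during compound exposure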). The conditions noted are these: HEK293T PPARd-UAS-bla, beta-lactamase FRET ratio, 18 h; 460 nm channel. The gist of the method:
(§1)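 Inhibition of PPAR-delta response element-driven beta-lactamase expression is measured in HEK293T cells exposed to a compound titration series for 18 hrs at 37 C. Half-maximal inhibition comes from Hill equation fitting.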
Consider `O=c1[nH]cnc2[nH]ncc12`, for which the max response was -19.9%.
On the same count and under the same terms, the same measure for `NC[C@H](O)c1ccc(O)c(O)c1`: -17.3%; for `Cc1ccccc1C(OCCN(C)C)c1ccccc1` (stereo not given): -16.5%; for `O=NN(CCCl)C(=O)NCCCl`: 85.8%.
The same measure, in the same setting: for `NS(=O)(=O)c1cc2c(cc1Cl)NC=NS2(=O)=O` the value was -29%; for `C[C@]12CCC(=O)C=C1CC[C@@H]1[C@@H]2[C@@H](O)C[C@@]2(C)[C@H]1CC[C@]2(O)C(=O)CO`, 46.7%.
Still for that read-out and setting: the same measure for `NC(=O)c1cnccn1`: 33.3%.
As to `O=C1CCC(N2C(=O)c3ccccc3C2=O)C(=O)N1` (stereo not given), the max response is 27.4%.

The target in another experiment is Peroxisome proliferator-activated receptor delta (Homo sapiens) (UniProt Q03181). The experiment is described as above. The conditions noted are these: HEK293T PPARd-UAS-bla, beta-lactamase FRET ratio, 18 h; series mostly up to 76.7 µM. In outline: as §1
Sequence of Peroxisome proliferator-activated receptor delta (Homo sapiens) (Q03181 whole entry, looked up): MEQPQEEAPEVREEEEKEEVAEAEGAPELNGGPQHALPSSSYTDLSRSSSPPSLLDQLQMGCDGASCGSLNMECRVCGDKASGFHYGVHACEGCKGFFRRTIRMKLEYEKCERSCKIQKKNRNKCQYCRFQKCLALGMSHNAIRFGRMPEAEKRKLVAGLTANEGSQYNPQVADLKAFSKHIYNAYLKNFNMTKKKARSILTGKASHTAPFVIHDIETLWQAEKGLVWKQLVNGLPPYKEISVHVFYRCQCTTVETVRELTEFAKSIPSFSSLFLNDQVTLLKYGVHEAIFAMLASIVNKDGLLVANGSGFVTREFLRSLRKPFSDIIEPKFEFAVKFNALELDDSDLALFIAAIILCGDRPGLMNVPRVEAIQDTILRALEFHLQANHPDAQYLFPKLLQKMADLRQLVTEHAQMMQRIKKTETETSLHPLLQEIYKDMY
As for `O=c1[nH]cnc2[nH]ncc12`, the result was inactive.
On the same count and under the same terms, the same measure for `NC[C@H](O)c1ccc(O)c(O)c1`: “inactive”.
On the same count and under the same terms, the same measure for `Cc1ccccc1C(OCCN(C)C)c1ccccc1` (stereo not given): “inactive”; for `O=NN(CCCl)C(=O)NCCCl`: “inactive”; for `NS(=O)(=O)c1cc2c(cc1Cl)NC=NS2(=O)=O`: “inactive”.
Regarding `C[C@]12CCC(=O)C=C1CC[C@@H]1[C@@H]2[C@@H](O)C[C@@]2(C)[C@H]1CC[C@]2(O)C(=O)CO`, the result was inactive.
On the same count and under the same terms, the same measure for `NC(=O)c1cnccn1`: “inactive”; for `O=C1CCC(N2C(=O)c3ccccc3C2=O)C(=O)N1` (stereo not given): “inactive”.
